Test [1] in a line: inhibitors of TNFa-induced NFkB p65 translocation, primary screen, imaging, HUVEC, MLSMR starter and 10KST1 sets (AID 438;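 active = inhibition above 20% together with a positive visual image hit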;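 also: compound added about 3h40 before a 20 min TNFalpha stimulation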;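 as to inhibition: signal is the nuclear over cytoplasmic p65 intensity ratio per well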). Particulars: HUVEC TNFa-induced p65 nuclear translocation; cell count: measured here: nuclei count (cytotoxicity indicator), at 2.08 µM unless noted; inhibition: at 2 µM, stronger effect = higher value unless noted.
Test [2] can be described thus: inhibitors of mutant huntingtin aggregation, primary screen, imaging, exon1htt(103Q)mCFP cells, high-content imaging (AID 483;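 active = visual image review flags a hit and inhibition of aggregation exceeds 20%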;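 also: compound exposure lasted 3 days before fixation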;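 as to nuclei count: percent of the per-plate median nuclei count of sample wells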). Particulars: exon1htt(103Q)mCFP cell line, aggregate imaging, at 2 µM; inhibition of aggregation: stronger effect = higher value; nuclei count: measured here: cell count, toxicity.
A short description of test [3]: inhibitors of E-selectin induction by TNFa, primary screen, imaging, HUVEC, immunofluorescence, MLSMR starter and 10KST1 sets (AID 487;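 active = visually confirmed hit in the image check and inhibition above 20%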;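 as to inhibition: signal is fraction of cell area covered by stained E-selectin grains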;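 as to nuclei count: 100% = median nuclei count of all wells on the same plate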). Conditions: HUVEC TNFalpha-induced E-selectin immunofluorescence imaging, at 2 µM; inhibition: stronger effect = higher value; nuclei count: measured here: cell number, toxicity.
Test [4] concerns the target Voltage-gated potassium channel subunit beta-2 (Rattus norvegicus) (UniProt P62483). Description: KvBeta enzyme negative modulators, primary screen, biochemical, NADPH fluorescence (AID 622;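 active = fluorescence slope higher than the sample average by over 3 SD, cut at about -0.22 in these data, passing the limit was not always enough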;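 also: slope of raw intensity against log time taken from 70 to 1610 s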). Conditions: recombinant KvBeta, 4-cyanobenzaldehyde reduction, at 10 µM, stronger effect = higher value.
For test [5] the target is unchanged. Description: KvBeta positive modulators, primary screen, biochemical, NADPH fluorescence (AID 623;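 active = NADPH fluorescence slope more negative than the mean of all samples by about 3 SD, 99.7% confidence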;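 also: fluorescence intensity change per second fitted from 20 to 320 s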). Particulars: Recombinant KvBeta, NADPH fluorescence decrease slope, 10 min; at 10 µM; stronger effect = lower value.
In test [6] the target is Muscarinic acetylcholine receptor M4 (Homo sapiens) (UniProt P08173). Description: compounds altering M4/GIRK thallium flux, either direction, primary screen, M4 allosteric agonist project, cell-based, HEK293 M4/GIRK, BTC-AM (AID 625;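 active = fluorescence slope after compound addition differing from the mean of all tested samples at 99.7% confidence, mostly higher but some lower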;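 also: thallium influx through GIRK channels coupled to M4 in HEK293 cells with BTC-AM dye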). Conditions: at 10 µM, actives lie on both sides.
Muscarinic acetylcholine receptor M4 (Homo sapiens), sequence (P08173 whole entry, looked up): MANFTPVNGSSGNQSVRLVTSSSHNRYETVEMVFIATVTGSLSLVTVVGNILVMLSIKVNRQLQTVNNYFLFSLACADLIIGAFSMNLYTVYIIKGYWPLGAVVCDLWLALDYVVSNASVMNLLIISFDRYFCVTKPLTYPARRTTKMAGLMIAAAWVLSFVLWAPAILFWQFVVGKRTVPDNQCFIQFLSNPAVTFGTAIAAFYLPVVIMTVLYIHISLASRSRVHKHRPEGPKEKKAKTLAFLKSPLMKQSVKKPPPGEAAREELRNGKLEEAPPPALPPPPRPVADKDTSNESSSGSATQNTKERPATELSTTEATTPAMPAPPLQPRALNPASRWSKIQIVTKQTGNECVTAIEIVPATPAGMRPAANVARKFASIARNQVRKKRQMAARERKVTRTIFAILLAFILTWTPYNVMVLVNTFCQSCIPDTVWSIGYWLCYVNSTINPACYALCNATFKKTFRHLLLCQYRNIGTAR
Test [7] in a line: inhibitors of Sendai virus-induced IRF3 signaling, primary screen, TLR/RLR signaling modifier project, cell-based, Sendai virus stimulus, luciferase, 10K MLSCN set (AID 602276;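 active = inhibition at or above 50% at 10 µM; inactive = inhibition below 50%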;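 also: firefly luciferase from ISG56 promoter only with Renilla not read in this screen; 0% = Sendai virus plus DMSO and 100% = medium plus DMSO without virus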). Particulars: HEK293 RL24 IRF3 luciferase reporter, at 10 µM, stronger effect = higher value. Background: A reporter such as luciferase makes a cellular process visible.
A short description of test [8]: inhibitors of poly I:C-induced TLR3 signaling, primary screen, cell-based, poly I:C stimulus, luciferase, 10K MLSCN set (AID 602277;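 active = inhibition of the reporter signal at or above 50%; inactive = inhibition below 50%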). Particulars: HEK293-TLR3 RL24 IRF3 luciferase reporter, at 10 µM, stronger effect = higher value.
Test [9] can be described thus: inhibitors of Chlamydomonas gravitaxis, primary screen, whole organism, Chlamydomonas reinhardtii, WT vs cilia-less mutant, absorbance, 96-well (AID 463189).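 Also: 0% = wild type cc124 cells in DMSO and 100% = ciliumless bld1 mutant cells.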 Conditions: OD600 absorbance, 2 days, at 10 µM, stronger effect = higher value.
Test [10] can be described thus: DUSP6 inhibitors restoring Erk phosphorylation by chemical complementation, primary imaging in DUSP6-transfected HeLa (AID 609;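 active = compounds giving at least 50% inhibition in the cell-based MKP-3 phosphatase rescue imaging test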;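 as to inhibition: phospho-Erk level distribution per well compared with pooled transfected vehicle control wells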). Conditions: HeLa MKP-3 transfected, phospho-Erk imaging KS statistic, at 10 µM.
The target in test [11] is Dual specificity protein phosphatase 6 (Homo sapiens) (UniProt Q16828). Described as above. Particulars: HeLa MKP-3 transfected, phospho-Erk imaging KS statistic, at 10 µM, stronger effect = higher value.
Dual specificity protein phosphatase 6 (Homo sapiens), sequence (Q16828 whole entry, looked up): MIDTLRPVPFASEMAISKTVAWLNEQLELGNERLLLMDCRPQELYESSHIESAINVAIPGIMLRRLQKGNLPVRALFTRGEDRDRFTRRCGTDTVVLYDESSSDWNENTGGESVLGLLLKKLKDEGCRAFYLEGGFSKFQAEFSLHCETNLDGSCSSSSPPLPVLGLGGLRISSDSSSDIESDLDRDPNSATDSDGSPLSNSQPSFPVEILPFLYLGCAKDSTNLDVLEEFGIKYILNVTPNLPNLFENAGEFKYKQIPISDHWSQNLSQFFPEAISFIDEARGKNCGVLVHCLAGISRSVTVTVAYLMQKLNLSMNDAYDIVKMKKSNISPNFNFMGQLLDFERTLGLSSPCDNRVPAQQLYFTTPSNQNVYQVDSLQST
The target of test [12] is Alpha-2C adrenergic receptor (Homo sapiens) (UniProt P18825). Description: modulators of alpha2C/GIRK thallium flux, primary screen, cell-based, HEK293 alpha2C/GIRK1/2 (AID 624;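 active = fluorescence slope after compound addition differing from the mean of all screened samples at 99.7% confidence, in either direction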;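 also: slope of fluorescence ratio to pre-addition baseline per second over 15 to 24 s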). Particulars: thallium flux BTC fluorescence, at 10 µM, actives lie on both sides.
Alpha-2C adrenergic receptor (Homo sapiens), sequence (P18825 whole entry, looked up): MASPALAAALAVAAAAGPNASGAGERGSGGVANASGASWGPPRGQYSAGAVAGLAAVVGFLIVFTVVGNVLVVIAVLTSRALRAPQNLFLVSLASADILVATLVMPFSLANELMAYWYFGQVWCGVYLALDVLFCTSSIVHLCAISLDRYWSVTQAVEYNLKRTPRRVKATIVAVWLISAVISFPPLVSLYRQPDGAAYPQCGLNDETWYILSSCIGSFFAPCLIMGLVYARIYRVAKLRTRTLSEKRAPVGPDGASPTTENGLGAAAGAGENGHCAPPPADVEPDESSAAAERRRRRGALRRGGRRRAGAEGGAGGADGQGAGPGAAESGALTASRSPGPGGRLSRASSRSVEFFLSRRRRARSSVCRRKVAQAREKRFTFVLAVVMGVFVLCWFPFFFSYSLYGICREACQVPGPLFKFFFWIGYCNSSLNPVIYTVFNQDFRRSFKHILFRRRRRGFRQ
Test [13] is described as follows: inhibitors of larval lipid processing in zebrafish, primary screen, whole organism, PED6 fluorescence, gall bladder and intestine (AID 686;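 active = a full or partial loss of lipid-probe fluorescence in the fish gall bladder, intestine or both, judged by eye; inactive = no fluorescence loss, or compound toxic to the fish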;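 also: larvae 5 to 7 days old with five fish per well; signal comes from phospholipase A2 cleavage of quenched PED6 carried via bile; overnight exposure to compound and PED6 before scoring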). Particulars: Zebrafish larvae PED6 lipid processing, fluorescence scoring.

Values joined by “and” are separate entries in the source; they are usually repeats but may differ in a detail not shown here. Equal entries are not always repeated. Active and inactive are the calls of the source.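 The calls were made as follows, unless noted: active = inhibition at or above 50% relative to wild type and mutant plate controls; inactive = inhibition below 50%.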

Voltage-gated potassium channel subunit beta-2 (Rattus norvegicus), sequence (P62483 whole entry, looked up): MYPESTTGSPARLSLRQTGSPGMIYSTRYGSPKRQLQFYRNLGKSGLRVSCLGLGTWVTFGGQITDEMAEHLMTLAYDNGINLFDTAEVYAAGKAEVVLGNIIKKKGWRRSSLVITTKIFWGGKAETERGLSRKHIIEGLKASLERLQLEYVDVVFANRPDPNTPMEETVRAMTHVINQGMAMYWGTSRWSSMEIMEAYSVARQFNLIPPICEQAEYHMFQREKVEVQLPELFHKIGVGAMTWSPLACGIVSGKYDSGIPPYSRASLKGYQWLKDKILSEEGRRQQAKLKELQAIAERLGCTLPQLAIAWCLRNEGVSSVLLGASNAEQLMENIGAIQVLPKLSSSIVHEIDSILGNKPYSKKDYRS

What is called inhibition is the relative decrease from the control value, in per cent. Regarding `COc1ccc(CCNC(=O)c2c(N)n(CCN3CCOCC3)c3nc4ccccc4nc23)cc1`, the cell count in test [1] was 403. In addition, the inhibition in test [1] is 9.5% (inactive); in test [3] it was -157% (inactive); in test [7] it was -3.7% (inactive); in test [8], -28.7% (inactive). Moreover, in test [2], the inhibition of aggregation is -9.7% (inactive). The results for the nuclei count in test [2] and in test [3] were 90.9% and 115%, respectively. The fluorescence slope in test [4] was -0.454 (inactive); in [6], 0.00515 (inactive). The NADPH fluorescence slope in [5] is -7.3e-05 (inactive).

In the case of `COC(=O)c1c(C)n(Cc2ccc3c(c2)OCO3)c2ccc(O)cc12`, in test [1], the cell count is 598. For the same molecule, the inhibition in test [1] was 2.2% (inactive); in [3], 30.8% (inactive); in test [7] it was -0.687% (inactive); in [8] it was -6.04% (inactive). Also, the inhibition of aggregation in test [2] was -6.7% (inactive). For the same molecule, the nuclei count in test [2] was found to be 109%; in [3], 90.3%. Further, the results for the fluorescence slope in [4] and in test [6] were -0.528 (inactive) and 0.0049 (inactive), respectively. For the same molecule, the NADPH fluorescence slope in test [5] was -1.6e-05 (inactive).

As for `CCOC(=O)C1CCCCC12C(C#N)=C(N)Oc1n[nH]c(C)c12` (centres undefined), the cell count in test [1] worked out at 733. The inhibition is -5.8% (inactive) in test [1], -6.6% (inactive) in test [3], 17.2% (inactive) in test [7] and 21.9% (inactive) in test [8]. Further, the inhibition of aggregation in test [2] was -12% (inactive). The nuclei count in test [2] was 104%; in test [3] it was 110%. Moreover, the fluorescence slope is -0.637 (inactive) in test [4] and 0.00575 (inactive) in [6]. Also, the NADPH fluorescence slope in [5] was 1.2e-05 (inactive).

The molecule `Oc1ccc(C2NCc3ccccc3-n3cccc32)cc1Cl` (centres undefined) had a cell count in [1] of 668. Also, the inhibition in [1] is -13.6% (inactive); in test [3] it was -48.5% (inactive); in test [7] it was 4.87% (inactive); in [8], 23.9% (inactive). The inhibition of aggregation in [2] was 35.1% (inactive). The nuclei count came out at 127% in test [2] and 110% in [3]. For the same molecule, the fluorescence slope in [4] was -0.46 (inactive); in [6] it was 0.00669 (inactive). Moreover, the NADPH fluorescence slope in test [5] was -3.3e-05 (inactive).

For `CC1=NN=C(c2ccc(N)cc2)c2cc3c(cc2C1)OCO3`, in test [9], the inhibition is -2.8% (inactive).

In the case of `CCCCCCCCCCCCCC(=O)O[C@@H]1[C@@H](C)[C@@]2(O)[C@@H](C=C(CO)C[C@@]3(O)C(=O)C(C)=C[C@@H]23)C2C(C)(C)[C@@]21OC(C)=O` (some centres undefined), the inhibition in test [9] is -13.4% (inactive).

Regarding `CCCN(CCC)CCc1c[nH]c2ccc(C(N)=O)cc12`, the inhibition in test [9] is -0.498% (inactive).

Turning to `CC[N+](CC)(CC)CC`, the inhibition in [9] was 6.89% (inactive).

For the molecule `C=C(C)[C@H]1CN[C@H](C(=O)O)[C@H]1CC(=O)O`, in [9], the inhibition was -2.25% (inactive).

`CC(N)[C@H](O)c1ccc(O)c(O)c1` (some centres undefined): the inhibition in test [9] was 1.5% (inactive).

For the molecule `NC(=O)COc1c(F)cc(SCCNS(=O)(=O)c2ccccc2)cc1F`, the inhibition in [9] was 4.45% (inactive).

Take `Clc1cc(I)cc(Cl)c1NC1=NCCN1`: the inhibition in test [9] is 9.51% (inactive).

Turning to `CCCCC/C=C\C/C=C\C/C=C\C/C=C\CCCC(=O)NCC(=O)O`, the inhibition in [9] is -0.074% (inactive).

Consider `CCCN(CCC)[C@@H]1CCc2cccc(O)c2C1`, for which the inhibition in [9] is -6.71% (inactive).

For `c1ccc2c(c1)[I+]c1ccccc1-2`, in test [9], the inhibition is 152% (active).

Turning to `CN1C2CCC1CC(OC(=O)c1cc(Cl)cc(Cl)c1)C2` (centres undefined), the inhibition in test [9] is 116% (active).

With `NCCc1c[nH]c2ccc(C(N)=O)cc12`, the inhibition in test [9] is 4.98% (inactive).

`CC(N)Cc1c[nH]c2ccc(OCc3cccs3)cc12` (centres undefined): the inhibition in [9] is 5.48% (inactive).

With `CCCN1CCc2cc(O)cc3c2[C@H]1Cc1ccc(O)c(O)c1-3`, the inhibition in test [9] is 0.25% (inactive).

In the case of `C[N+]1(C)C2CC(OC(=O)[C@H](CO)c3ccccc3)CC1C1OC12` (some centres undefined), the inhibition in [9] is -8.63% (inactive) and 9.74% (inactive).

Consider `COC(=O)N1CCN(C(=O)Cc2ccc(Cl)c(Cl)c2)C(CN2CCCC2)C1` (centres undefined), for which, in [9], the inhibition was -0.837% (inactive).

As to `O=C(Cc1ccc(Cl)c(Cl)c1)N1CCCCC1CN1CCCC1` (centres undefined), the inhibition in test [9] was 1.42% (inactive).

For `C[C@]12CC[C@H](O)CC1=CC[C@@H]1[C@@H]2CC[C@]2(C)C(=O)CC[C@@H]12`, in [9], the inhibition is -2.3% (inactive).

For `COc1cc(CC(C)N)c(OC)cc1I` (centres undefined), in test [9], the inhibition is -7.42% (inactive).

For `OC1CCCCC1N1CCC(c2ccccc2)CC1` (centres undefined), the inhibition in test [9] was 3.25% (inactive).

Consider `C[N+]1(C)CCOC(O)(c2ccc(-c3ccc(C4(O)C[N+](C)(C)CCO4)cc3)cc2)C1` (centres undefined), for which the inhibition in [9] is 1.34% (inactive).

In the case of `CC(Cc1ccc(OCC(=O)O)cc1)NCC(O)c1cccc(Cl)c1` (centres undefined), the inhibition in test [9] was 1% (inactive).

As to `CCCn1c(C)c(C(=O)c2ccc3ccccc3c2)c2ccccc21`, in test [9], the inhibition is 18.5% (inactive).

As for `C#CCOC(=O)C1=CCCN(C)C1`, in [9], the inhibition was 6.87% (inactive).

With `O=C1CC[C@@]2(O)C3Cc4ccc(O)c5c4C2(CCN3CC2CC2)[C@H]1O5` (some centres undefined), the inhibition in [9] is -3.7% (inactive).

In the case of `Cc1nc(-c2ccc(-c3ccc(C(=O)N4CCc5cc6c(cc54)C4(CCN(C)CC4)CO6)cc3)c(C)c2)no1`, the inhibition in test [9] was 141% (active).

Take `O=C1NCN(c2ccccc2)C12CCN(CC1COc3ccccc3O1)CC2` (centres undefined): in [9], the inhibition was 6.88% (inactive).

As to `Clc1cnc(Oc2ccc(Oc3ncc(Cl)cc3Cl)cc2)c(Cl)c1`, the inhibition in test [9] was 2.67% (inactive).

As for `Clc1cccc(N2CCNCC2)c1`, in test [9], the inhibition is 1.7% (inactive).

Turning to `COc1ccc2c(c1O)-c1cccc3c1[C@@H](C2)N(C)CC3`, the inhibition in test [9] was 6.42% (inactive).

For the molecule `CC1=C[C@@H]2c3cccc4[nH]cc(c34)C[C@H]2N(C)C1`, in [9], the inhibition is 69.4% (active).

Turning to `CCN(CC)C(=O)N[C@@H]1C=C2c3cccc4[nH]cc(c34)C[C@H]2N(C)C1`, the inhibition in test [9] is 9.57% (inactive).

Turning to `CN1CCC(c2c[nH]c3ccc(O)cc23)CC1`, the inhibition in test [9] is 4.07% (inactive).

For `COc1ccc2c(c[n+](C)c3c4cc5c(cc4ccc23)OCO5)c1OC`, the inhibition in [9] is 47% (inactive).

In the case of `c1ccc2sc(C3(N4CCCCC4)CCCCC3)cc2c1`, the inhibition in test [9] is -0.941% (inactive).

Consider `Cc1sc2ccccc2c1CC1=NCCN1`, for which the inhibition in [9] is 20.7% (inactive).

In the case of `NC(Cc1cc(O)c(O)cc1O)C(=O)O` (centres undefined), in test [9], the inhibition is -1.78% (inactive).

In the case of `NCC(O)c1ccc(O)cc1` (centres undefined), in test [9], the inhibition was 5.37% (inactive).

On to `CN(C(=O)Cc1ccc(Cl)c(Cl)c1)C(CN1CCCC1)c1cccc(OCC(=O)O)c1` (centres undefined), for which the inhibition in [9] was 4.68% (inactive).

Regarding `CN(C)[C@@H]1C(=O)C(C(N)=O)=C(O)[C@@]2(O)C(=O)C3=C(O)c4c(O)cccc4[C@@](C)(O)[C@H]3[C@H](O)[C@@H]12`, the inhibition of aggregation in test [2] is 62.6% (active). In addition, the values for the nuclei count in [2] and in [3] were 102% and 123%, respectively. Further, the inhibition in [3] is -42.6% (inactive); in [11], 8% (inactive); in [9], 12% (inactive); in [7], -6.24% (inactive); in [8], 5.5% (inactive). Besides, the z-score was 1.9 in [10] (measured here: cell density z-score); -1.29 in test [10] (measured here: nuclear c-Myc green intensity z-score); -0.511 in test [10] (measured here: nuclear pErk red intensity z-score, stronger effect = higher value). Also, the fluorescence slope in test [4] is -0.459 (inactive). Besides, the NADPH fluorescence slope in [5] was -9.9e-05 (inactive). Further, in test [12], the slope is 0.00569 (inactive). Besides, the result in [13] was inactive.

The values are drawn from PubChem BioAssay.
